This excerpt belongs to a sample that is enriched for hits.
KDM5B inhibitor: inhibitors of human KDM5B histone demethylase; Q9UGL1; KDM5B demethylase, FDH-coupled NADH fluorescence (FDH is formaldehyde dehydrogenase); Potency, µM (titrated, usually from 57.7 µM), actives largely listed as inhibitors; 2.6% of 220,000 active; AID 1347165; active = well fitted inhibition curve with a large enough effect; note: nearly all actives have a fitted effect of over 70% in size
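Here, H3K4me3 peptide (12.5 µM in substrate mix) is demethylated by KDM5BΔAP, 200 nM final, after 10 min compound exposure. Formaldehyde product is coupled through FDH (0.25 U/mL in mix) to NADH fluorescence; 30-min ΔRFU feeds dose-response curves.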
Of the large screens only hits and unclear results are named; the others gave an inactive call.

CN(Cc1ccccc1)c1nc2c(c(=O)n(Cc3ccccc3Cl)c(=O)n2C)n1C	none
Cc1oc(-c2ccc(Cl)cc2)nc1CSc1nc2ccncc2[nH]1	none
CCCOCCc1nc2c([nH]1)CC(C)(C)CNC2=O	none
COc1ccc(CCNc2nc(-c3ccccc3)cs2)cc1OC	none
c1ccc2cc(CNCCN3CCCC3)ccc2c1	none
c1ccc(Nc2cc3c(cn2)NCCN(Cc2ccccn2)C3)cc1	KDM5B inhibitor 35µM
CN1Cc2cccn2CC1CNC(=O)NC1CCCCC1 (stereo not given)	KDM5B inhibitor 28µM
N#Cc1nc(-c2ccc(S(=O)(=O)N3CCCCC3)cc2)oc1NCCCN1CCOCC1	none
O=C(c1cccs1)N(Cc1ccc2cc[nH]c2c1)C1CC1	none
c1ccc(-c2ccc3ncc(Nc4ccc5c(c4)OCCO5)n3n2)cc1	none
Cc1cnc(C)c(N2CCC(COc3cnc4c(ccn4CC(N)=O)c3)CC2)n1	KDM5B inhibitor 35µM
Cc1ccc(-c2nc(CC(=O)Nc3ccc4c(c3)C(=O)N3CCC[C@H]3C(=O)N4)cs2)cc1	none
CC(=O)NCC(=O)N1CCCn2cc(-c3ccccc3)nc21	none
CC(=O)Nc1cccc(-c2csc(Nc3ccc(O)cc3C)n2)c1	none
O=C1CC(c2c[nH]c3ccccc23)c2c(c3ccccc3[nH]c2=O)O1 (stereo not given)	none
Cc1cccn2cc(CN3CCN(S(=O)(=O)c4cccc(C(F)(F)F)c4)CC3)nc12	none
COc1ccc(NC(=O)COc2cccc3c2CCN(Cc2cccnc2)C3=O)c(OC)c1	none
Oc1ccc(Cl)cc1C=NCc1ccc(F)c(Cl)c1	none
COc1cccc(-c2cn3c(n2)N(C(=O)Cc2ccsc2)CCC3)c1	none
Cc1ccc(C(=O)N2CCCC3(C2)Nc2cccnc2NC3=NC2CCCC2)cc1F (stereo not given)	KDM5B inhibitor 28µM
CCCn1c(C)cnc1CCNC(=O)c1ccc(OC)nc1	none
COc1ccc(-c2ccnc3nc(C4CC4)nn23)cc1	KDM5B inhibitor 15.8µM
CC(C)c1cccc(NC(=O)CCn2ccn3nc4c(c3c2=O)CCCC4)c1	none
COc1cccc(CC(=O)N[C@@H]2CN(c3ncccn3)C[C@H]2CO)c1	KDM5B inhibitor 25µM
CCc1ccc(NC(=O)c2cc(=O)c3cc(C)c(C)cc3o2)cc1	none
CN(C)/C=C\C(=O)c1ccc(F)cc1	none
COc1cccc(NC(=O)Cn2c(C)ccc(NC(=O)Nc3ccc(C)cc3)c2=O)c1	KDM5B inhibitor 28µM
c1coc(-c2cc(CSc3nnc(-c4ccncc4)o3)no2)c1	none
CC(Oc1ccccc1)C(=O)N1CC(Oc2cccc(-c3nc(-c4ccccc4)no3)c2)C1 (stereo not given)	KDM5B inhibitor 22µM
Cc1cnc(NC(=O)CCc2c(C)[nH]c(=O)[nH]c2=O)s1	none
Cc1ccc2c(CSc3nnnn3-c3ccccc3)cc(=O)oc2c1C	none
Cc1noc(C)c1-c1cc2c(cc(C)n2C)c(N2CCN(c3ccccn3)CC2)n1	KDM5B inhibitor 32µM
CCOC(=O)c1cnc2c(Cl)cccc2c1Nc1ccc(OCC)cc1	none
O=C(CSC12CC3CC(CC(C3)C1)C2)NC1CCCN(c2ncccn2)C1 (stereo not given)	none
Cc1ccc(-c2nnc(SCC(=O)Nc3c(C)nn(-c4ccccc4)c3C)n2N)cc1	none
CC(C)N(Cc1cnn(C)c1)S(=O)(=O)c1ccc(Cl)cc1F	none
Cc1ccc(CN2CCN(C(=O)C3Cn4cccc4C(=O)N3Cc3cccnc3)CC2)cc1 (stereo not given)	none
O=C(NCCc1cccnc1)c1ccc2ccccc2c1	none
COc1ccc(-c2ccnc(N[C@H]3CO[C@H]4[C@@H]3OC[C@@H]4NS(=O)(=O)c3ccc4ccccc4c3)n2)cc1	none
CC(C)S(=O)(=O)N1CCC(Oc2ncccc2C(=O)N(C)C)C1 (stereo not given)	none
O=C(Nc1cccc(S(=O)(=O)NC2=NCCC2)c1)C1(c2ccc(Cl)cc2)CCCC1	none
COc1ccc(Cl)cc1C(=O)N(C1CCCCC1)C1CCCCC1	none
O=C(NCc1nnc2ccc(-c3ccccc3)nn12)c1cccc(C(F)(F)F)c1	KDM5B inhibitor 32µM
COc1cccc(CC(=O)N2CC[C@H](CO)[C@H](NC(=O)C3CC3)C2)c1	none
Cc1c(C(=O)N2CCC3(CCCN(C)C3=O)C2)n(C)c2ccc(F)cc12 (stereo not given)	none
Cc1ccc(C(=O)NCC(C)(C)CNC(=O)c2ccc(C)c(C)c2)cc1C	none
O=C(Nc1cccc(C(F)(F)F)c1)N[C@H]1CO[C@H]2[C@@H]1OC[C@@H]2Nc1nccc(-c2ccc(-c3ccccc3)cc2)n1	none
COc1ccccc1NC(=O)Cn1ccn2nc3c(c2c1=O)CCCCC3	none
CC12C3C=CC(C3)C1([Si](C)(C)C)C2C(=O)O (stereo not given)	none
Fc1ccccc1NC(=S)NCCc1c[nH]c2ccccc12	none
CCCOc1cc(OCCC)c2c(=O)cc(-c3ccccc3)oc2c1	none
O=C(NCCc1ccc(Cl)cc1)c1nc(-c2cccnc2)c2cnccn12	KDM5B inhibitor 25µM
O=[N+]([O-])c1ccc(Oc2cccc(C(F)(F)F)c2)c2ccncc12	none

Screens as filed in PubChem.
